The record followed here is PubChem BioAssay (EPA / NIEHS).

Each structure is given as a SMILES string. Calls of active or inactive are those of the source. Rule for the calls: active = hit-call score of the fitted dose curve at least 0.9, where 1 is the maximum; inactive = score below 0.9.

This test can be described thus: CCTE_Shafer_MEA_acute_burst_number: CCTE's Neural Acute Assay for Single-Electrode Bursts, Shafer Lab (AID 2284013). How it is done:
CCTE_Shafer_MEA_acute assay is conducted using Axion Biosystems 48 well microelectrode array (MEA) plates and Maestro recording system. Each well of the MEA plate contains a grid of 16 microelectrodes embedded in the culture surface. Electrically active cells, such as neurons, can be cultured over the electrodes, and electrical activity in these cells can be recorded extracellularly. The spontaneous firing of neurons is captured from each electrode on a microsecond timescale providing both temporally and spatially precise data. […] The CCTE_Shafer_MEA_acute assay uses primary cultures of rat cortical neurons. As these cultures mature over time, neural networks develop functional activity and form cohesive networks in which electrical activity can be highly coordinated. Baseline 40-minute recordings are made on days post-plating 13 or 15, followed by a secondary 40-minute recording after chemical exposure.CCTE_Shafer_MEA_acute_burst_number is a component of the CCTE_Shafer_MEA_acute assay. It measures the total number of single-electrode bursts (temporally-clustered groups of action potential firing) during a recording in a microelectrode array (MEA) using Axion Biosystems Maestro 768 channel amplifier with the AxIS adaptive spike detector. The recordings before and after chemical treatment are used to calculate a percent change in the burst number in each well.Data from the assay component CCTE_Shafer_MEA_acute_burst_number was analyzed into 1 assay endpoint. This assay endpoint, CCTE_Shafer_MEA_acute_burst_number, was analyzed in the negative analysis fitting direction relative to DMSO as the negative control and baseline of activity. Using a type of functional reporter, gain or loss-of-signal activity can be used to understand electrical activity.
Spontaneous activity in the cortical cultures was recorded using an Axion Biosystems Maestro 768 channel amplifier and Axion Integrated Studios (AxIS) v1.8 (or later) software. The amplifier recorded from all channels simultaneously (gain = 1200 x; sampling rate = 12.5 kHz/channel): raw signals were filtered with a Butterworth band-pass filter (300-5000 Hz), which filters out slower local field potentials leaving only fast potentials, i.e., "spikes", arising from extracellular currents associated with action potentials (Pine 2006; Wheeler and Nam 2011). On-line spike detection of filtered signals was conducted with the AxIS adaptive spike detector, using a threshold of 8x the root mean squared (rms) noise on each channel. Any electrodes with rms noise levels greater than 5 uV were grounded (e.g., no data were recorded). Once grounded, an electrode was grounded for the duration of the experiment. All recordings were conducted at 37 C. Wells were deemed usable if on the day of the exposure >/= 10 electrodes were active (defined as >/= 5 spikes/min). On DIV 13 or 15, a minimum of three wells from one cortical culture preparation were treated with each compound (0.03-40 uM). Prior to recording baseline activity, each mwMEA plate was placed in the Maestro at 37 C and allowed to sit for 20 min while firing rates stabilized. Baseline activity (40 min) was recorded before the addition of each compound. An additional 40 min of spontaneous activity was recorded in the presence of each compound. Changes in network parameters relative to baseline were assessed following compound treatment.
In the case of `OC[C@H]1O[C@H](O[C@]2(CCl)O[C@H](CCl)[C@@H](O)[C@@H]2O)[C@H](O)[C@@H](O)[C@H]1Cl`, the compound was classed as inactive. `C[C@H]1C[C@@H]2[C@H]([C@@H](O)C[C@@]3(C)[C@H]2CC[C@]3(O)C(=O)CO)[C@@]2(C)C=CC(=O)C=C12`: the AC50 (in general, the midpoint of the concentration-response curve, whichever way the signal moves) was 3 nM (active). Consider `Nc1cc([N+](=O)[O-])ccc1O`, for which the compound was called inactive. In the case of `CC(=O)[C@H]1CC[C@H]2[C@@H]3CC=C4C[C@@H](O)CC[C@]4(C)[C@H]3CC[C@]12C`, the AC50 was 14.4 nM (active). For `Cc1cc(C2(c3cc(C)c(O)cc3C)OS(=O)(=O)c3ccccc32)c(C)cc1O`, the AC50 was 148 nM (active).

With `CC[Si](OC(C)=O)(OC(C)=O)OC(C)=O`, the AC50 was 429 nM (active). On to `C=C[Si](OCC)(OCC)OCC`, for which the compound was called inactive. Consider `NCCNCCN`, for which the compound was called inactive. For `CCCCCCCCC=O`, the result was inactive. As to `CC(=O)OCCC(C)CC(C)(C)C` (stereo unspecified), the compound was classed as inactive. On the same count and under the same terms, to `CN(C)C(=N)N=C(N)N` belongs “inactive”; to `CC(C)(COC(=O)c1ccccc1)COC(=O)c1ccccc1`, “inactive”; to `CCC(=O)OCc1ccccc1`, “inactive”.

As to `COc1cc(C=O)ccc1OC(=O)C(C)C`, the compound was classed as inactive. In the case of `C=CCOC(=O)CCC1CCCCC1`, the result was inactive. In the case of `OC1OC[C@@H](O)[C@H](O)[C@H]1O` (stereo partly specified), the compound was called inactive.
